Results from PubChem BioAssay AID1159580 (chemical genetic matrix, 2015).
Several values for one entry are separate records, joined by “and”; a condition that tells them apart may be missing. Equal values may be shown once. In all, about 5,500 compounds went through this assay and about 2,000 (36%) were called active. Inconclusive results (about 18%) are left out. No stated cut-off is given here; in the data, active means normalized growth mostly below about 0.91 (no sharp cut-off); inconclusive means no clear call, values can overlap the other calls; inactive means mostly above about 0.92. Some of the results follow.

Assay: chemical genetic growth profiling, strain panel (AID 1159580);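 further: tested at 20 µM; growth read once vehicle control cultures reached saturation at 30 °C; 1 = growth at the plate median or of vehicle wells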
Settings: growth OD
[1] = S. cerevisiae deletion strains, locus YBR021W, strain FUR4, stronger effect = lower value
[2] = S. cerevisiae deletion strains, locus YBR229C, strain ROT2, stronger effect = lower value
[3] = S. cerevisiae deletion strains, locus YCL029C, strain bik1, stronger effect = lower value
[4] = S. cerevisiae deletion strains, locus YDL035C, strain GPR1, stronger effect = lower value
[5] = S. cerevisiae deletion strains, locus YDL074C, strain BRE1, stronger effect = lower value
[6] = S. cerevisiae deletion strains, locus YDL101C, strain DUN1, stronger effect = lower value
[7] = S. cerevisiae deletion strains, locus YDL134C, strain PPH21, stronger effect = lower value
[8] = S. cerevisiae deletion strains, locus YDL185W, strain tfp1, stronger effect = lower value
[9] = S. cerevisiae deletion strains, locus YDL192W, strain arf1, stronger effect = lower value
[10] = S. cerevisiae deletion strains, locus YDR101C, strain arx1, stronger effect = lower value
[11] = S. cerevisiae deletion strains, locus YDR150W, strain NUM1, stronger effect = lower value
[12] = S. cerevisiae deletion strains, locus YDR162C, strain NBP2, stronger effect = lower value
[13] = S. cerevisiae deletion strains, locus YDR318W, strain mcm21, stronger effect = lower value
[14] = S. cerevisiae deletion strains, locus YDR388W, stronger effect = lower value
[15] = S. cerevisiae deletion strains, locus YDR502C, strain sam2, stronger effect = lower value
[16] = S. cerevisiae deletion strains, locus YEL061C, strain CIN8, stronger effect = lower value
[17] = S. cerevisiae deletion strains, locus YER110C, stronger effect = lower value
[18] = S. cerevisiae deletion strains, locus YER155C, strain BEM2, stronger effect = lower value
[19] = S. cerevisiae deletion strains, locus YER167W, strain BCK2, stronger effect = lower value
[20] = S. cerevisiae deletion strains, locus YGL078C, strain dbp3, stronger effect = lower value
[21] = S. cerevisiae deletion strains, locus YGL086W, strain mad1, stronger effect = lower value
[22] = S. cerevisiae deletion strains, locus YGL248W, strain PDE1, stronger effect = lower value
[23] = S. cerevisiae deletion strains, locus YGR135W, strain pre9, stronger effect = lower value
[24] = S. cerevisiae deletion strains, locus YGR229C, strain SMI1, stronger effect = lower value
[25] = S. cerevisiae deletion strains, locus YGR252W, strain gcn5, stronger effect = lower value
[26] = S. cerevisiae deletion strains, locus YHR030C, strain SLT2, stronger effect = lower value
[27] = S. cerevisiae deletion strains, locus YHR079C, strain IRE1 (second series), stronger effect = lower value
[28] = S. cerevisiae deletion strains, locus YHR079C, strain IRE1, stronger effect = lower value
[29] = S. cerevisiae deletion strains, locus YHR094C, strain hxt1, stronger effect = lower value
[30] = S. cerevisiae deletion strains, locus YHR129C, strain ARP1, stronger effect = lower value
[31] = S. cerevisiae deletion strains, locus YHR200W, strain rpn10, stronger effect = lower value
[32] = S. cerevisiae deletion strains, locus YIL066C, strain RNR3, stronger effect = lower value
[33] = S. cerevisiae deletion strains, locus YIL073C, strain SPO22, stronger effect = lower value
[34] = S. cerevisiae deletion strains, locus YIL125W, strain kgd1, stronger effect = lower value
[35] = S. cerevisiae deletion strains, locus YIR030C, strain dcg1, stronger effect = lower value
[36] = S. cerevisiae deletion strains, locus YJL095W, strain BCK1, stronger effect = lower value
[37] = S. cerevisiae deletion strains, locus YJL134W, strain LCB3, stronger effect = lower value
[38] = S. cerevisiae deletion strains, locus YJL168C, strain set2, stronger effect = lower value
[39] = S. cerevisiae deletion strains, locus YJL187C, strain SWE1 (second series), stronger effect = lower value
[40] = S. cerevisiae deletion strains, locus YJR043C, strain POL32, stronger effect = lower value
[41] = S. cerevisiae deletion strains, locus YJR066W, strain TOR1, stronger effect = lower value
[42] = S. cerevisiae deletion strains, locus YKL009W, strain mrt4, stronger effect = lower value
[43] = S. cerevisiae deletion strains, locus YKL068W, stronger effect = lower value
[44] = S. cerevisiae deletion strains, locus YKL085W, strain MDH1 (second series), stronger effect = lower value
[45] = S. cerevisiae deletion strains, locus YKL085W, strain MDH1, stronger effect = lower value
[46] = S. cerevisiae deletion strains, locus YKR001C, strain vps1, stronger effect = lower value
[47] = S. cerevisiae deletion strains, locus YLR039C, strain RIC1, stronger effect = lower value
[48] = S. cerevisiae deletion strains, locus YLR058C, strain SHM2, stronger effect = lower value
[49] = S. cerevisiae deletion strains, locus YLR102C, strain apc9, stronger effect = lower value
[50] = S. cerevisiae deletion strains, locus YLR113W, strain HOG1, stronger effect = lower value
[51] = S. cerevisiae deletion strains, locus YLR262C, strain YPT6, stronger effect = lower value
[52] = S. cerevisiae deletion strains, locus YLR268W, strain sec22, stronger effect = lower value
[53] = S. cerevisiae deletion strains, locus YLR330W, strain CHS5, stronger effect = lower value
[54] = S. cerevisiae deletion strains, locus YLR342W, strain FKS1 (second series), stronger effect = lower value
[55] = S. cerevisiae deletion strains, locus YLR371W, strain rom2, stronger effect = lower value
[56] = S. cerevisiae deletion strains, locus YLR418C, strain cdc73, stronger effect = lower value
[57] = S. cerevisiae deletion strains, locus YML016C, strain PPZ1, stronger effect = lower value
[58] = S. cerevisiae deletion strains, locus YML032C, strain rad52, stronger effect = lower value
[59] = S. cerevisiae deletion strains, locus YML124C, strain tub3, stronger effect = lower value
[60] = S. cerevisiae deletion strains, locus YMR078C, strain ctf18, stronger effect = lower value
[61] = S. cerevisiae deletion strains, locus YMR223W, strain ubp8, stronger effect = lower value
[62] = S. cerevisiae deletion strains, locus YMR263W, strain SAP30, stronger effect = lower value
[63] = S. cerevisiae deletion strains, locus YMR307W, strain GAS1, stronger effect = lower value
[64] = S. cerevisiae deletion strains, locus YNL067W, strain RPL9B, stronger effect = lower value
[65] = S. cerevisiae deletion strains, locus YNL183C, strain NPR1, stronger effect = lower value
[66] = S. cerevisiae deletion strains, locus YNL233W, strain BNI4, stronger effect = lower value
[67] = S. cerevisiae deletion strains, locus YNL250W, strain rad50, stronger effect = lower value
[68] = S. cerevisiae deletion strains, locus YNL271C, strain bni1, stronger effect = lower value
[69] = S. cerevisiae deletion strains, locus YNL298W, strain CLA4, stronger effect = lower value
[70] = S. cerevisiae deletion strains, locus YNL307C, strain MCK1, stronger effect = lower value
[71] = S. cerevisiae deletion strains, locus YNL322C, strain KRE1, stronger effect = lower value
[72] = S. cerevisiae deletion strains, locus YNR052C, strain pop2, stronger effect = lower value
[73] = S. cerevisiae deletion strains, locus YOL012C, strain htz1
[74] = S. cerevisiae deletion strains, locus YOL147C, strain pex11, stronger effect = lower value
[75] = S. cerevisiae deletion strains, locus YOR061W, strain CKA2, stronger effect = lower value
[76] = S. cerevisiae deletion strains, locus YOR069W, strain VPS5, stronger effect = lower value
[77] = S. cerevisiae deletion strains, locus YOR136W, strain idh2, stronger effect = lower value
[78] = S. cerevisiae deletion strains, locus YOR144C, strain elg1, stronger effect = lower value
[79] = S. cerevisiae deletion strains, locus YOR184W, strain ser1, stronger effect = lower value
[80] = S. cerevisiae deletion strains, locus YOR231W, strain MKK1, stronger effect = lower value
[81] = S. cerevisiae deletion strains, locus YOR316C, strain cot1, stronger effect = lower value
[82] = S. cerevisiae deletion strains, locus YPL256C, strain CLN2, stronger effect = lower value
[83] = S. cerevisiae deletion strains, locus YPR119W, strain clb2, stronger effect = lower value
[84] = S. cerevisiae deletion strains, locus YPR141C, strain kar3, stronger effect = lower value
[85] = S. cerevisiae deletion strains, locus YPR163C, strain tif3, stronger effect = lower value
[86] = S. cerevisiae deletion strains, locus YPR167C, strain met16, stronger effect = lower value
[87] = S. cerevisiae deletion strains, strain wtn01, stronger effect = lower value

Measured: normalized growth

C[C@H]1OC(O[C@H]2[C@@H](O)CC(O[C@H]3[C@@H](O)C[C@H](O[C@H]4CC[C@]5(C)C6CC[C@]7(C)[C@@H](C8=CC(=O)OC8)[C@@H](O)C[C@]7(O)[C@@H]6CC[C@@H]5C4)O[C@@H]3C)O[C@@H]2C)C[C@H](O)C1O (some centres undefined)
inactive: [1] 0.986 | [2] 1.01 | [3] 0.989 | [4] 0.992 | [5] 1.01 | [6] 1 | [7] 1.01 | [8] 0.981 | [9] 0.988 | [10] 0.991 | [11] 1.02 | [12] 1 | [13] 1.01 | [14] 0.999 | [15] 0.987 | [16] 0.999 | [17] 0.986 | [18] 0.985 | [19] 0.99 | [20] 0.981 | [21] 0.965 | [22] 1.01 | [23] 1.01 | [24] 0.998 | [25] 1.02 | [26] 1 and 1.03 | [27] 0.998 | [28] 1.03 | [29] 0.989 | [30] 0.999 | [31] 1 | [32] 1 | [33] 1.01 | [34] 0.981 | [35] 0.989 | [36] 1.01 and 1 | [37] 1 | [38] 0.996 | [39] 1.02 | [40] 1.01 | [41] 0.965 | [42] 0.927 | [43] 0.994 | [44] 0.988 | [45] 0.988 | [46] 0.986 | [47] 1.06 | [48] 1 | [49] 0.99 | [50] 0.975 | [51] 1.04 | [52] 0.99 | [53] 0.994 | [54] 1.02 | [55] 0.989 | [56] 0.998 | [57] 1.01 | [58] 1.01 | [59] 1 | [60] 1 | [61] 1.01 | [62] 1.01 | [63] 1.05 | [64] 1.01 | [65] 0.989 | [66] 0.995 | [67] 0.983 | [68] 0.99 | [69] 0.989 | [70] 0.993 | [71] 1.01 | [72] 0.999 | [73] 1.48 | [74] 0.984 | [75] 1.01 | [76] 0.995 | [77] 0.98 | [78] 0.995 | [79] 0.983 | [80] 0.995 | [81] 0.994 | [82] 1.03 | [83] 0.996 | [84] 0.99 | [85] 0.995 | [86] 0.994 | [87] 0.98

CO[C@H]1[C@H](O)[C@@H](O[C@H]2CC[C@]3(C=O)C4CC[C@]5(C)[C@@H](C6=CC(=O)OC6)CC[C@]5(O)C4CC[C@@H]3C2)O[C@@H](C)[C@@H]1O (some centres undefined)
inactive: S. cerevisiae deletion strains, locus YAL013W, strain DEP1, stronger effect = lower value 0.982 | [1] 1.01 | [2] 0.959 | [3] 0.993 | [4] 0.986 | [5] 1.01 | [6] 0.973 | [7] 0.986 | [8] 0.989 | [9] 0.99 | [10] 1 | [11] 0.966 | [12] 0.978 | [13] 1.01 | [14] 0.999 | [15] 0.992 | [16] 0.984 | [17] 0.973 | [18] 0.997 | [19] 0.995 | [20] 0.986 | [21] 0.989 | [22] 0.973 | S. cerevisiae deletion strains, locus YGR078C, strain PAC10, stronger effect = lower value 1 | [23] 1 | [24] 0.996 | [25] 0.999 | [26] 0.987 and 0.975 | [27] 0.99 | [28] 0.965 | [29] 0.988 | [30] 0.996 | [31] 0.999 | [32] 0.968 | [33] 0.994 | [34] 0.98 | [35] 0.982 | [36] 1.04 and 0.973 | [37] 0.981 | [38] 0.992 | [39] 0.99 | [40] 1.01 | [41] 0.972 | S. cerevisiae deletion strains, locus YJR075W, strain HOC1, stronger effect = lower value 0.998 | [42] 0.943 | [43] 0.994 | [44] 0.98 | [45] 0.98 | S. cerevisiae deletion strains, locus YKL190W, strain CNB1, stronger effect = lower value 0.991 | [46] 0.993 | [47] 0.969 | [48] 0.965 | [49] 0.994 | [50] 0.975 | [51] 0.972 | [52] 1.05 | [53] 0.982 | [54] 0.998 | [55] 0.979 | [56] 1 | [57] 0.987 | [58] 1.01 | [59] 0.989 | [60] 0.993 | [61] 0.977 | [62] 0.987 | [63] 0.981 | [64] 1.01 | S. cerevisiae deletion strains, locus YNL128W, strain TEP1, stronger effect = lower value 0.969 | S. cerevisiae deletion strains, locus YNL153C, strain GIM3, stronger effect = lower value 0.994 | [65] 0.903 | [66] 0.999 | [67] 0.969 | [68] 1 | [69] 0.992 | [70] 0.993 | [71] 0.989 | [72] 1.01 | S. cerevisiae deletion strains, locus YOL006C, strain TOP1, stronger effect = lower value 1.01 | [73] 0.939 | [74] 0.998 | [75] 0.968 | [76] 0.988 | [77] 0.986 | [78] 0.998 | [79] 0.981 | [80] 0.957 | [81] 0.985 | S. cerevisiae deletion strains, locus YPL055C, strain LGE1, stronger effect = lower value 0.979 | S. cerevisiae deletion strains, locus YPL241C, strain CIN2, stronger effect = lower value 0.992 | [82] 0.948 | [83] 0.989 | [84] 0.983 | [85] 1 | [86] 0.992 | [87] 0.996 | S. cerevisiae strains, strain wild type, stronger effect = lower value 0.978
